# Measurements from the antibiotic and cytotoxicity screens of Wong et al. (2023).
# Out of some 39,000 compounds screened, about 3,300 (8.5%) were called active. For the sample, actives were picked, then their nearest neighbours and some compounds at random.
# System: HepG2
# Experiment: cytotoxicity call (relative viability < 0.9)
# Details: 10 µM
row,Compound,cytotoxicity call
1,C[C@@H]1CN([C@@H](C)CO)C(=O)c2cccc(NC(=O)c3ccncc3)c2O[C@H]1CN(C)Cc1ccc(Oc2ccccc2)cc1,inactive
2,COc1ccc(S(=O)(=O)N(C)C[C@H]2Oc3c(cccc3N(C)C)C(=O)N([C@H](C)CO)C[C@@H]2C)cc1,inactive
3,COc1ccc(CN(C)C[C@H]2OCCCC[C@H](C)Oc3ccc(NS(=O)(=O)c4ccc(F)cc4)cc3C(=O)N([C@@H](C)CO)C[C@H]2C)cc1,active
4,C[C@H](CO)N1C[C@H](C)[C@H](CN(C)Cc2ccc(Oc3ccccc3)cc2)Oc2c(NS(=O)(=O)c3cccs3)cccc2C1=O,inactive
5,C[C@H]1CN([C@@H](C)CO)C(=O)c2cc(NC(=O)Nc3cccc4ccccc34)ccc2O[C@H]1CN(C)S(=O)(=O)c1ccc(F)cc1,inactive
6,NS(=O)(=O)OC[C@H]1C[C@@H](Nc2ccnc3cc(-c4cccc(SC(F)(F)F)c4)nn23)[C@H](O)[C@@H]1O,active
7,C[C@H]1CN([C@@H](C)CO)C(=O)Cc2cc(NC(=O)CCCN(C)C)ccc2O[C@@H]1CN(C)Cc1ccc(Oc2ccccc2)cc1,active
8,C[C@H]1CN([C@@H](C)CO)C(=O)c2cc(NC(=O)Nc3ccc(C(F)(F)F)cc3)ccc2O[C@H]1CN(C)S(=O)(=O)c1ccc(F)cc1,active
9,C[C@H](CO)N1C[C@H](C)[C@@H](CN(C)C(=O)C2CC2)OCc2cn(nn2)CCCC1=O,inactive
10,C[C@H](CO)N1C[C@H](C)[C@H](CN(C)C(=O)CN2CCOCC2)Oc2ncc(/C=C/c3ccccc3)cc2C1=O,inactive
11,Cc1noc(C)c1NC(=O)N(C)C[C@H]1OCCCC[C@H](C)Oc2ccc(NS(=O)(=O)c3ccccc3)cc2C(=O)N([C@@H](C)CO)C[C@@H]1C,inactive
12,C[C@@H]1CN([C@@H](C)CO)C(=O)Cc2cc(NS(=O)(=O)c3ccccc3)ccc2O[C@@H]1CN(C)S(C)(=O)=O,inactive
13,C[C@H]1CN([C@@H](C)CO)C(=O)Cc2cc(NC(=O)C3CCCCC3)ccc2O[C@H]1CN(C)Cc1ccc(Oc2ccccc2)cc1,active
14,C[C@H]1CCCCO[C@H](CN(C)Cc2ccc(C(F)(F)F)cc2)[C@@H](C)CN([C@@H](C)CO)C(=O)c2cc(NC(=O)Cc3ccccc3)ccc2O1,active
15,CC[C@@H](C)SSc1ncc[nH]1,inactive
16,COc1ccccc1[C@@H](NC(=O)C1CCN(CCn2cnc3c2c(=O)n(C)c(=O)n3C)CC1)c1ccccn1,inactive
17,C[C@H]1CN([C@@H](C)CO)C(=O)c2cccc(NC(=O)Nc3cccc4ccccc34)c2O[C@H]1CN(C)Cc1ccc2c(c1)OCO2,inactive
18,C[C@H](CO)N1C[C@H](C)[C@H](CN(C)C(=O)Nc2ccc(C(F)(F)F)cc2)Oc2ccc(NC(=O)Nc3ccc(C(F)(F)F)cc3)cc2CC1=O,active
19,C[C@H](CO)N1C[C@H](C)[C@@H](CN(C)S(=O)(=O)c2ccc(F)cc2)Oc2ccc(NC(=O)Cc3ccccc3)cc2CC1=O,inactive
20,COC(=O)/C=C/C(=O)OC,inactive
21,Cc1cc(C(C)(C)CC(C)(C)C)ccc1OCCOCC[N+](C)(C)Cc1ccccc1.[Cl-],active
22,COc1ccc(CN(C)C[C@H]2OCCCC[C@@H](C)Oc3ccc(NC(=O)Nc4ccccc4)cc3C(=O)N([C@H](C)CO)C[C@@H]2C)cc1,inactive
23,Cc1noc(C)c1S(=O)(=O)Nc1ccc2c(c1)C(=O)N([C@H](C)CO)C[C@H](C)[C@@H](CN(C)Cc1ccc(Cl)c(Cl)c1)OCCCC[C@H](C)O2,inactive
24,C[C@H](CO)N1C[C@H](C)[C@@H](CN(C)C(=O)C2CCOCC2)Oc2cc(-c3ccc(C(=O)N(C)C)cc3)ccc2S1(=O)=O,inactive
25,O=C(Nc1cccc2cccnc12)[C@@H]1[C@H](c2ccc3ccccc3c2)CC(=O)N1C(=O)OCc1ccccc1,inactive
26,COc1ccc(S(=O)(=O)N(C)C[C@H]2Oc3c(NC(=O)Nc4c(C)noc4C)cccc3C(=O)N([C@H](C)CO)C[C@@H]2C)cc1,inactive

row,Compound,cytotoxicity call
1,C[C@@H]1CN([C@@H](C)CO)S(=O)(=O)c2ccc(C3=CCCC3)cc2O[C@H]1CN(C)S(=O)(=O)c1ccc(F)cc1,inactive
2,O=C(/C=C/c1cc2c(cc1Br)OCCO2)c1c(-c2ccccc2)c2cc(Cl)ccc2[nH]c1=O,active
3,C[C@H]1CN([C@@H](C)CO)C(=O)c2cccc(NC(=O)C3CCOCC3)c2O[C@H]1CN(C)Cc1ccncc1,inactive
4,C[C@@H]1CN([C@@H](C)CO)C(=O)Cc2cc(NC(=O)Nc3ccccc3)ccc2O[C@H]1CN(C)Cc1ccc(Oc2ccccc2)cc1,inactive
5,Cc1noc(C)c1S(=O)(=O)N(C)C[C@@H]1OCCCC[C@H](C)Oc2ccc(NS(C)(=O)=O)cc2C(=O)N([C@@H](C)CO)C[C@H]1C,inactive
6,O=C(O)CNC(=O)c1cc2ccccc2[nH]1,inactive
7,Cc1noc(C)c1S(=O)(=O)Nc1ccc2c(c1)CC(=O)N([C@H](C)CO)C[C@@H](C)[C@@H](CN(C)S(=O)(=O)c1cccs1)O2,inactive
8,CC(CCC(=O)O)C1CCC2C3C(O)CC4CC(O)CCC4(C)C3CC(O)C12C (stereo not given),inactive
9,O=C(C[C@H]1CC[C@H](NC(=O)CN2CCOCC2)[C@@H](CO)O1)NCCc1ccncc1,inactive
10,COc1ccc(CN(C)C[C@@H]2OCCCC[C@@H](C)Oc3ccc(NC(=O)CCCCCC(=O)Nc4ccccc4N)cc3C(=O)N([C@H](C)CO)C[C@@H]2C)cc1,inactive
11,COc1ccc([C@@H](NC(=O)C2CCN(CCOc3ccc(Cl)cc3Cl)CC2)c2ccccn2)cc1,inactive
12,O=C1CCOC[C@@H]2CCCN12,inactive
13,Cc1ccc(S(=O)(=O)N(C)C[C@H]2Oc3c(NS(=O)(=O)c4cccs4)cccc3C(=O)N([C@H](C)CO)C[C@H]2C)cc1,inactive
14,CN(C)CCCNC(=O)[C@@H]1c2ccccc2C(=O)N(Cc2cc(C(F)(F)F)cc(C(F)(F)F)c2)[C@H]1c1ccc(CO)cc1,inactive
15,C[C@@H]1CN([C@H](C)CO)C(=O)c2cc(NC(=O)Nc3cccc4ccccc34)ccc2O[C@H]1CN(C)CC1CCCCC1,active
16,C[C@@H]1CN([C@@H](C)CO)C(=O)c2cc(NC(=O)CCCCCC(=O)Nc3ccccc3N)ccc2O[C@@H]1CN(C)C(=O)Nc1ccc(C(F)(F)F)cc1,inactive
17,COc1ccc(S(=O)(=O)Nc2ccc3c(c2)C(=O)N([C@@H](C)CO)C[C@@H](C)[C@@H](CN(C)C(=O)Nc2cccc4ccccc24)O3)cc1,inactive
18,CC(C)C(O)=C1C(=O)OC(c2ccoc2)C2(C)C(O)C(O)C34OC5(C)OC3(C12)C(O)C1(O)C(O)C2(C)CC1(O5)C4(C)C2CC(=O)O (stereo not given),inactive
19,Clc1ccc(Cn2cccc2)cn1,inactive
20,CC(C)NC(=O)N(C)C[C@H]1Oc2ccc(NC(=O)c3ccncc3)cc2CC(=O)N([C@@H](C)CO)C[C@H]1C,inactive
21,C[C@@H]1CN([C@H](C)CO)C(=O)c2cc(NC(=O)Nc3ccc(F)cc3)ccc2O[C@@H](C)CCCCO[C@H]1CN(C)C(=O)Nc1ccc(F)cc1,active
22,CN1Cc2c(Cl)cc(Cl)cc2[C@H](c2cccc(S(=O)(=O)NCCOCCOCCNC(=O)NCCCCNC(=O)NCCOCCOCCNS(=O)(=O)c3cccc([C@@H]4CN(C)Cc5c(Cl)cc(Cl)cc54)c3)c2)C1,inactive
23,Cn1c(=O)[nH]c(=O)c2[nH]cnc21,inactive
24,C[C@H]1CN([C@@H](C)CO)C(=O)Cc2cc(NC(=O)Nc3cccc4ccccc34)ccc2O[C@@H]1CN(C)Cc1ccc(C(F)(F)F)cc1,inactive
25,C[C@H]1CC=CC[C@H](c2ccc3c(c2)OCO3)NC(=O)[C@@H](Cc2ccccc2)N(C)C(=O)c2ccccc2O1,inactive
26,CC(C)NC(=O)N(C)C[C@H]1OCc2cnnn2CCCC(=O)N([C@H](C)CO)C[C@H]1C,inactive

row,Compound,cytotoxicity call
1,C[C@@H]1CN([C@H](C)CO)C(=O)Cc2cc(N(C)C)ccc2O[C@H]1CN(C)S(=O)(=O)c1ccc(Cl)cc1,inactive
2,C[C@H]1CN([C@@H](C)CO)C(=O)c2cc(C#Cc3ccncc3)cnc2O[C@@H]1CN(C)S(=O)(=O)c1ccccc1F,active
3,COCC(=O)N1C[C@H](C)[C@@H](OC)CN(C)C(=O)c2cc(NC(=O)c3ccc(OC)cc3)ccc2OC[C@H]1C,inactive
4,C[C@H]1CN([C@@H](C)CO)C(=O)Cc2cc(NC(=O)C3CC3)ccc2O[C@@H]1CN(C)S(=O)(=O)c1cccs1,inactive
5,CC(C)N1C[C@@H](C)[C@H](CN(C)Cc2ccc(Oc3ccccc3)cc2)Oc2c(C(=O)Nc3ccncc3)cccc2C1=O,inactive
6,C[C@@H]1CN([C@H](C)CO)C(=O)c2cc(NS(=O)(=O)c3ccc(Cl)cc3)ccc2O[C@@H](C)CCCCO[C@@H]1CN(C)CC1CCCCC1,active
7,COc1ccc(NC(=O)Nc2ccc3c(c2)C(=O)N([C@@H](C)CO)C[C@@H](C)[C@@H](CN(C)S(=O)(=O)c2c(C)noc2C)OCCCC[C@@H](C)O3)cc1,inactive
8,C[C@H]1[C@H]([Si](C)(C)F)[C@@H](CCO)O[C@]12C(=O)N(Cc1cccc(N3C(=O)COc4ccccc43)c1)c1ccccc12,inactive
9,Cc1ccc(S(=O)(=O)Nc2ccc3c(c2)C(=O)N([C@H](C)CO)C[C@H](C)[C@H](CN(C)S(=O)(=O)c2ccc(C)cc2)OCCCC[C@@H](C)O3)cc1,inactive
10,Cc1ccc(S[C@]2(C(=O)NCc3ccccc3)CC(=O)N(C3CCCCC3)[C@@H]2c2ccc(CO)cc2I)cc1,inactive
11,O=C1O[C@H](c2ccccc2)[C@H](c2ccccc2)N2[C@H]1[C@@H](C(=O)NC[C@@H](O)c1ccccc1)[C@]1(C(=O)Nc3ccc(C#CC4=CCCCC4)cc31)[C@H]2c1ccccc1OCCO,active
12,C[C@H]1CN([C@@H](C)CO)C(=O)c2cc(NS(=O)(=O)c3ccc(F)cc3)ccc2O[C@@H]1CN(C)S(=O)(=O)c1cn(C)cn1,inactive
13,C[C@@H]1CN([C@@H](C)CO)S(=O)(=O)c2ccc(C#CCN(C)C)cc2O[C@H]1CN(C)Cc1ccc2c(c1)OCO2,inactive
14,C[C@@H]1CN([C@H](C)CO)C(=O)c2cccc(NC(=O)c3ccno3)c2O[C@H]1CN(C)S(=O)(=O)c1cccs1,inactive
15,C[C@@H]1CCCCO[C@H](CN(C)S(=O)(=O)c2ccc(Cl)cc2)[C@@H](C)CN([C@@H](C)CO)C(=O)c2cc(NC(=O)NC3CCCCC3)ccc2O1,inactive
16,CO[C@H]1CN(C)C(=O)c2ccc(NS(=O)(=O)CC(F)(F)F)cc2OC[C@H](C)N(C(=O)NC(C)C)C[C@@H]1C,inactive
17,O=C(C[C@@H]1C[C@@H]2c3cc(NS(=O)(=O)c4ccc(F)cc4)ccc3O[C@@H]2[C@@H](CO)O1)NCCN1CCCCC1,inactive
18,Cc1ccccc1OCC(O)CO (stereo not given),active
19,COc1ccc(S(=O)(=O)Nc2ccc3c(c2)C(=O)N([C@@H](C)CO)C[C@@H](C)[C@H](CN(C)C(=O)Nc2ccc(C(F)(F)F)cc2)OCCCC[C@H](C)O3)cc1,inactive
20,O=C(O)Cc1ccc(O)c(O)c1,inactive
21,CCc1c(C(=O)OC)nnc2cc(C)nn12,inactive
22,COc1ccc(C#Cc2cnc3c(c2)C(=O)N([C@H](C)CO)C[C@@H](C)[C@@H](CN(C)C(=O)CN(C)C)O3)cc1,inactive
23,CN1C(=O)c2cc(NC(=O)C3CCCC3)ccc2OC[C@H]2O[C@@H](CC(=O)NCCc3ccncc3)CC[C@H]21,inactive
24,O=C1CCOCCN1,inactive
25,C[C@@H]1CN([C@@H](C)CO)C(=O)c2cc(NC(=O)c3ccccc3)ccc2O[C@@H](C)CCCCO[C@H]1CN(C)CC1CCCCC1,active
26,C[C@@H]1CCCCO[C@H](CN(C)S(=O)(=O)c2ccc(F)cc2)[C@H](C)CN([C@@H](C)CO)C(=O)c2cc(NC(=O)CCC(F)(F)F)ccc2O1,inactive
